Shown is part of a subset that was picked to be rich in hits.
CBX7 inh = CBX7 chromodomain binding inhibitors, primary screen, biochemical, AlphaScreen; Chromobox protein homolog 7 (Homo sapiens), O95931; AlphaScreen His6-CBX7 / biotin-H3K27me3 peptide binding; active compounds read low; normalised signal (fraction of DMSO) (test concentration not listed); 66,000 compounds, 1.1% hits; AID 1224903, 2016; in the data active = normalised signal below about 0.5
Target sequence (O95931 whole entry, looked up): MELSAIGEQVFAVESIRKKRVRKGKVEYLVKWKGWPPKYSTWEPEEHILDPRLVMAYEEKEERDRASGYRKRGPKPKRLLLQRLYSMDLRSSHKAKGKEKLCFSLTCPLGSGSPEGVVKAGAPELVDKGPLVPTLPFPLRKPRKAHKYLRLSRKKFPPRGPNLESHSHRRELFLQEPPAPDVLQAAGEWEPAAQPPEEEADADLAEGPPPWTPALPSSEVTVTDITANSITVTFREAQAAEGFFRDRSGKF
Of the large screens only hits and unclear results are named; the others gave an inactive call.

Cn1c2ccccc2c2c(C(=O)N3CCCCC3)cn(C3CCCC3)c(=O)c21	none
C=CCc1cc(C)ccc1OCC(O)CN1CCOCC1 (stereo unspecified)	none
Cc1ccc2[nH]c3c(c2c1)CCCC3NCc1ccc(F)cc1 (stereo unspecified)	CBX7 inh 0.428
Cc1cc(N2CCN(C)CC2)nc2ccc(NC(=O)c3cccnc3)cc12	none
c1ccc(CC2CCN(c3nc4nonc4nc3Nc3ccc4c(c3)OCO4)CC2)cc1	none
O=C(CCn1nc(-c2ccc(Cl)cc2)ccc1=O)NCCN1CCCCCC1	none
Cc1ccc(Nc2nnc(C(C)(C)C)c(=O)[nH]2)cc1	none
Cc1ccc(Nc2c(-c3ccc(C)cc3)nc3ccccn23)cc1	none
Nc1n[nH]c(CC(=O)N(Cc2ccccc2)C2(C(=O)Nc3ccccc3)CCCCC2)n1	none
COc1ccc(C2CC(=O)N(CC(=O)NCCc3ccccc3)c3ccccc3S2)cc1 (stereo unspecified)	none
CCOc1cccc(CNc2ccc3[nH]c(=O)[nH]c3c2)c1OCc1ccc(Cl)cc1	CBX7 inh 0.445
c1ccc(-c2csc(Nc3ccccn3)n2)cc1	none
O=C1CCc2cc(S(=O)(=O)Nc3ccc(OC(F)(F)F)cc3)ccc2N1	none
Cc1ccc2c(c1)C(c1ccc(F)cc1)N(C(=O)c1c(F)cccc1F)CC(=O)N2 (stereo unspecified)	none
Fc1ccc(-c2nnc3ccc(NCc4ccc5c(c4)OCO5)nn23)cc1	none
CCc1ccc(NC(=O)CSc2nccn2-c2cccc(C)c2)cc1	none
O=C(NCc1ccc2c(c1)OCO2)c1ccc(CNc2c(NC3CCCC3)c(=O)c2=O)cc1	none
COc1cc(OC)cc(-c2nnc(NC(=O)c3ccc(S(=O)(=O)N4CC(C)OC(C)C4)cc3)o2)c1 (stereo unspecified)	none
CCOC(=O)C1CCN(C(C(=O)Nc2c(C)cccc2C)c2ccccc2)CC1 (stereo unspecified)	none
COc1ccc(C)cc1S(=O)(=O)NCCc1c(C)[nH]c2ccc(C)cc12	CBX7 inh 0.404
CCOCCCNC(=O)C1CCCN(Cc2nc(-c3ccc(Cl)cc3)oc2C)C1 (stereo unspecified)	none
CCCc1cc(-c2onc(C)c2-c2ccc3c(c2)OCCCO3)c(O)cc1OC	none
COc1ccc(C)cc1NC(=O)c1oc2ccc(S(=O)(=O)N3CCCC3)cc2c1C	none
O=C(NC(c1ccccc1)c1ccccc1)C1CCCN(S(=O)(=O)c2cccc3cccnc23)C1 (stereo unspecified)	none
COc1ccc(C(=O)N2CC(=O)Nc3ccc(C)cc3C2c2ccc(F)cc2)cc1 (stereo unspecified)	none
COc1ccc(Nc2cc(C(=O)NCCN(Cc3ccccc3)C(C)C)c3ccccc3n2)cc1OC	none
COc1ccc(C2C(=O)N(C3CCCCC3)CC(=O)N2C2CCCCCCC2)cc1 (stereo unspecified)	none
Cc1cc(C)cc(C(=O)NCCc2cc3cc(C)c(C)cc3[nH]c2=O)c1	none
O=C(NCCN1CCCCCC1)c1csc2c1CCCCC2	none
COc1cccc(-n2ccnc2SCC(=O)Nc2cccc(C(F)(F)F)c2)c1	none
